Values without a mark were called inactive.

Chain of UniProt Q15149 (Q15149 whole entry): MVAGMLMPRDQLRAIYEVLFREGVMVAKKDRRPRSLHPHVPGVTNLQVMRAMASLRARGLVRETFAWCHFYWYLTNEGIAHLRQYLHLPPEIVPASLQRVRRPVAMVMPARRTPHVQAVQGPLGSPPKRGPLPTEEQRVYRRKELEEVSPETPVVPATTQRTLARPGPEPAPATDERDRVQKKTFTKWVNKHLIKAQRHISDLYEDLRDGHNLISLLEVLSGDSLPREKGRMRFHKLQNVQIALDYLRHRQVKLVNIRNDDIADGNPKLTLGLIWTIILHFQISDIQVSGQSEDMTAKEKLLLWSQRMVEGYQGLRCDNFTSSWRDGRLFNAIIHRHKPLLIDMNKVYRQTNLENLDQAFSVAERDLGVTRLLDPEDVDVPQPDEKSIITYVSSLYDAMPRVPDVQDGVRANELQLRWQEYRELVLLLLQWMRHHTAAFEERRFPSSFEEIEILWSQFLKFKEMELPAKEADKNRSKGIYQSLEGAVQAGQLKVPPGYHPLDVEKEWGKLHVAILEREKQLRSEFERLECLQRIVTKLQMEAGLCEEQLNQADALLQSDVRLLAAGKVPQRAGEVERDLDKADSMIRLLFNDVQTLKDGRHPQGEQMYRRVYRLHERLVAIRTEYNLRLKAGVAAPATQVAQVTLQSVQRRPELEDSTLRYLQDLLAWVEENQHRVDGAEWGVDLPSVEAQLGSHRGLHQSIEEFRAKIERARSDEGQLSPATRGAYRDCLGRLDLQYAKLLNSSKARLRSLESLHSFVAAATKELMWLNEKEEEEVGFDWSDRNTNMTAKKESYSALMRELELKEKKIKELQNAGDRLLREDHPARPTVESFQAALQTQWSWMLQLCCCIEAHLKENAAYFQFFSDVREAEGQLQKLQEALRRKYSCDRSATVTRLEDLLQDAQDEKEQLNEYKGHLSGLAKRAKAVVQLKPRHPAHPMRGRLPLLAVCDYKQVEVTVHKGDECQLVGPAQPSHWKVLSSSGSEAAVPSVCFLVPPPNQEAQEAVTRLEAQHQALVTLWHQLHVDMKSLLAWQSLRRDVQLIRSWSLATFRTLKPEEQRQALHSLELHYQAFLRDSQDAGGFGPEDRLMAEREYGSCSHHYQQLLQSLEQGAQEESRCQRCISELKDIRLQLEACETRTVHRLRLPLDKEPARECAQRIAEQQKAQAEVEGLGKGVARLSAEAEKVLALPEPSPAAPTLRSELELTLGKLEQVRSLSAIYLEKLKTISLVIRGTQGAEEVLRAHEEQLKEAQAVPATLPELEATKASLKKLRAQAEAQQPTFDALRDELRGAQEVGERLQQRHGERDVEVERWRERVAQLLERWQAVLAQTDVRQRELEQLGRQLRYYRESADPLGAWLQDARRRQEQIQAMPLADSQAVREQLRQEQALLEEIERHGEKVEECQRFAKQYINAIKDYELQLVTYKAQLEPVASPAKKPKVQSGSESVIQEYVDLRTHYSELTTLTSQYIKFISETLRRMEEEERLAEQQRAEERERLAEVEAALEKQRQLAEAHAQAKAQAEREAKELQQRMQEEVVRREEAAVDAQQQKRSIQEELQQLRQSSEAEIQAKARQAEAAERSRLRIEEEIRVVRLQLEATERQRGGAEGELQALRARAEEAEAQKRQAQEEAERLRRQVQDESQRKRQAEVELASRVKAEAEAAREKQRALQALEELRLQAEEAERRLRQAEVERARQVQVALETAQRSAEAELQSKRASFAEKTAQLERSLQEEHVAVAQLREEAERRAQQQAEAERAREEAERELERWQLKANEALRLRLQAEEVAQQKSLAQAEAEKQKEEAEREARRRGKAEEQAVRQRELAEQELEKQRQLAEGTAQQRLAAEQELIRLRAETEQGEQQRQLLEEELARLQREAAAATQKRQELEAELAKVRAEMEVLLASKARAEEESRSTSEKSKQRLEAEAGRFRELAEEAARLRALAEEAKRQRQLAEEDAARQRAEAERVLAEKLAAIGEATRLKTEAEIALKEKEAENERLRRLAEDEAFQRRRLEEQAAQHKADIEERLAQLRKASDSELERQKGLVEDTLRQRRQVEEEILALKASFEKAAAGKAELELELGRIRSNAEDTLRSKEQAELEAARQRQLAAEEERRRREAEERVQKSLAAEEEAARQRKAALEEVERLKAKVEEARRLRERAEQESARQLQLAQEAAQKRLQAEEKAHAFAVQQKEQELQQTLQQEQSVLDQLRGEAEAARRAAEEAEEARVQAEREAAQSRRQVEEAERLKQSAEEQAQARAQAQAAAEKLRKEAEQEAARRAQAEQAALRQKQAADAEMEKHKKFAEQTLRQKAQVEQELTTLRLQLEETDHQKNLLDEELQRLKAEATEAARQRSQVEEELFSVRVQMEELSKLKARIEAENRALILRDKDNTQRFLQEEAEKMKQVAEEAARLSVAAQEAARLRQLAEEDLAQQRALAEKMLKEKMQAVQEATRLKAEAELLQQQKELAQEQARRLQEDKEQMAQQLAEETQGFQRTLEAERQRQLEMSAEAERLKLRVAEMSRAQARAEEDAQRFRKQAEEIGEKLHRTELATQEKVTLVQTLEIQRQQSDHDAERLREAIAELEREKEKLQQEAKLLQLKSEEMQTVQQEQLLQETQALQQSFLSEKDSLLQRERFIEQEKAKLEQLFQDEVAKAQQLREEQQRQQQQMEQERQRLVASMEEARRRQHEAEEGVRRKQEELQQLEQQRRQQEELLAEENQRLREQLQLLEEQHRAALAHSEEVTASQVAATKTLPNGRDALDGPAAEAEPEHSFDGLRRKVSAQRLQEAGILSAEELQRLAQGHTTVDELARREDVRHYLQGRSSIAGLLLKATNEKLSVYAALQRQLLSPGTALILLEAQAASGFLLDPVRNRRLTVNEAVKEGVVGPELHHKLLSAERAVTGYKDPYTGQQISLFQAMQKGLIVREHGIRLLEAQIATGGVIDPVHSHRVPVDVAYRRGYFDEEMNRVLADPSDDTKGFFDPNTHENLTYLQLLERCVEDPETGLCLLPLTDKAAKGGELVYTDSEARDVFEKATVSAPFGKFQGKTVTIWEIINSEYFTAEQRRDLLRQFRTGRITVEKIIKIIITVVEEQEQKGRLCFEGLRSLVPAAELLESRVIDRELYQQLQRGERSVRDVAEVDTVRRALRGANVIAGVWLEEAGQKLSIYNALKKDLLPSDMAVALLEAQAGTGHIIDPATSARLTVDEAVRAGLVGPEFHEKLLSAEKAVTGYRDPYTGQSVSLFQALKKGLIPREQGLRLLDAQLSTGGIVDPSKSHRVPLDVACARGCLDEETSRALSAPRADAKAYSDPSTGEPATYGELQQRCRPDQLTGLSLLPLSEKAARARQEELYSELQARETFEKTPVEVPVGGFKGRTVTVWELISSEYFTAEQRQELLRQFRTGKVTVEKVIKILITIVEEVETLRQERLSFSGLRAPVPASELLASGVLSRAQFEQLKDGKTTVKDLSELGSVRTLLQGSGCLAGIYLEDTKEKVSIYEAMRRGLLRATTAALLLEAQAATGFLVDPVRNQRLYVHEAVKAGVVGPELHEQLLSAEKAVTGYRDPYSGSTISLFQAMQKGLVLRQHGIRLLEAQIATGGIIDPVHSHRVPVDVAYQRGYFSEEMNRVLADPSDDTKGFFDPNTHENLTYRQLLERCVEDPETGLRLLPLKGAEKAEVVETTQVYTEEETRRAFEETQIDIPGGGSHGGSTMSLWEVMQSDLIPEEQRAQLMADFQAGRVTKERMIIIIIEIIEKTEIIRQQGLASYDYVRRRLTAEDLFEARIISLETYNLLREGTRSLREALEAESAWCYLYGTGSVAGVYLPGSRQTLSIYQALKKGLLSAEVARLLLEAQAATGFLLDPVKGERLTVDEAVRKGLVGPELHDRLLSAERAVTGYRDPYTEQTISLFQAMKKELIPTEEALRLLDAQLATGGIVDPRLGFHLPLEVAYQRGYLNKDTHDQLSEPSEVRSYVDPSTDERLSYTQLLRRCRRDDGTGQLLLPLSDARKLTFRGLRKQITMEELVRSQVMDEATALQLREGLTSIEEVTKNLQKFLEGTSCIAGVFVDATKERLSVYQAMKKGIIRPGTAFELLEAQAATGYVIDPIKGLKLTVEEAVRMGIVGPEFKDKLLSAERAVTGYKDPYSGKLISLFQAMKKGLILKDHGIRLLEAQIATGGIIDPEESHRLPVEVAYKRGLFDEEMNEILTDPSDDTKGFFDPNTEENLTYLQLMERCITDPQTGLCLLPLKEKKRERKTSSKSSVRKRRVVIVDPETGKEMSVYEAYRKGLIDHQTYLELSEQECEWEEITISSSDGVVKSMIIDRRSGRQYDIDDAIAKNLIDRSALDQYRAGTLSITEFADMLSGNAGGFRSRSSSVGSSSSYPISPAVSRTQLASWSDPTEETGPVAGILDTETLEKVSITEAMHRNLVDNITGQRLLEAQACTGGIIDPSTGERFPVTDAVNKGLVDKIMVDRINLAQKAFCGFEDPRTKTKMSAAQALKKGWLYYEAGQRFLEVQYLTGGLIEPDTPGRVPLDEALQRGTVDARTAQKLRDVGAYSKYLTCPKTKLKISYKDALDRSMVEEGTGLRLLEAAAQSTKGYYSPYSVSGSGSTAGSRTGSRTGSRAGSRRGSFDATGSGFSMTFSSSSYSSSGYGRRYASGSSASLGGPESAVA
Chain of UniProt P68366 (P68366 whole entry): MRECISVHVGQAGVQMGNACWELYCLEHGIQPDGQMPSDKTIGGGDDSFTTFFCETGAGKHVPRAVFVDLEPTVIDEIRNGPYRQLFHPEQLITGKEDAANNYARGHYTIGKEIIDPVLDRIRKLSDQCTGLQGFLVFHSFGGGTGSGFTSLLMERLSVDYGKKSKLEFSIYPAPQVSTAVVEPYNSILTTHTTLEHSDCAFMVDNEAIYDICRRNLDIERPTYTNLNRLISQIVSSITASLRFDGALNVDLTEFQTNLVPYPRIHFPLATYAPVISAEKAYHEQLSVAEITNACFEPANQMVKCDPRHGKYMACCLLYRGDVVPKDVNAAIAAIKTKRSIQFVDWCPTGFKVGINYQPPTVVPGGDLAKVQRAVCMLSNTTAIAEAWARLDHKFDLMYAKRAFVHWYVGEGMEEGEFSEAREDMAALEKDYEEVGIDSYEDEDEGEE

Compound in this assay: C#CCNC(=O)CCSSCCC(=O)NCCc1ccc(C=O)c(C=O)c1
Put plainly: lysine labeling ratio R10:1 (500 µM / 50 µM probe), SILAC-ABPP in living cells; higher = lower intrinsic lysine reactivity toward the probe, active = 2 or less. The following applies: HeLa; probe concentrations 500 vs 50 µM. In short, it runs like this: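 SILAC light and heavy living HeLa cells in PBS at room temperature were labelled with 50 µM or 500 µM of an alkyne-tagged, disulfide-linked lysine probe, with forward and reverse label swaps. Mixed lysates were clicked to biotin-azide, trypsin-digested, captured on neutravidin, DTT-released, alkylated and analysed by LC-MS/MS on a TIMS-TOF Pro. R is the filtered median high-probe/low-probe MS1 peptide ratio per lysine, then the median across forward and reverse replicates. Ratios are capped at 20.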
As to UniProt Q16363 (lysine site: K518), the “lysine labeling ratio R10:1” value was 2.09. With “CD55 (lysine site: K110) (UniProt P08174)”, the “lysine labeling ratio R10:1” value is 2.89. As to UniProt Q8IWU5 (lysine site: K443), the “lysine labeling ratio R10:1” value is 1.5 (active). As for “DBN1 (lysine site: K248) (UniProt Q16643)”, the “lysine labeling ratio R10:1” value was 0.855 (active). UniProt P68366 (lysine site: K112): the “lysine labeling ratio R10:1” value is 2.82. With UniProt P62195 (lysine site: K55), the “lysine labeling ratio R10:1” value was 2.19. As for “KTN1 (lysine site: K1240) (UniProt Q86UP2)”, the figure is 5.6; as for “RDX (lysine site: K520) (UniProt P35241)”, 1.76 (active); as for “RDX (lysine site: K556) (UniProt P35241)”, 1.52 (active). Turning to “SEMA3C (lysine site: K163) (UniProt Q99985)”, the “lysine labeling ratio R10:1” value is 3.6. Take “TGFBR3 (lysine site: K667) (UniProt Q03167)”: the “lysine labeling ratio R10:1” value is 0.83 (active). As for “CDH2 (lysine site: K223) (UniProt P19022)”, the figure is 2.63; as for “MET (lysine site: K600) (UniProt P08581)”, 1.67 (active).

For “EPCAM (lysine site: K168) (UniProt P16422)”, the “lysine labeling ratio R10:1” value is 6.35. As for “FRAS1 (lysine site: K549) (UniProt Q86XX4)”, the figure is 4.59; as for “XRCC5 (lysine site: K265) (UniProt P13010)”, 3.42. Regarding “VPS35 (lysine site: K515) (UniProt Q96QK1)”, the “lysine labeling ratio R10:1” value was 1.25 (active). The value for “HSPA8 (lysine site: K251) (UniProt P11142)” was 1.57 (active); that for “MYH9 (lysine site: K299) (UniProt P35579)” was 2.23; that for “SPTAN1 (lysine site: K2205) (UniProt Q13813)” was 6.67. For UniProt Q15149 (lysine site: K1886), the “lysine labeling ratio R10:1” value was 1.49 (active). The value for “SUB1 (lysine site: K97) (UniProt P53999)” was 6.03; that for UniProt P62333 (lysine site: K298) was 1.53 (active). As for “CAPZB (lysine site: K237) (UniProt P47756)”, the “lysine labeling ratio R10:1” value is 1.4 (active). Consider “SMOC1 (lysine site: K308) (UniProt Q9H4F8)”, for which the “lysine labeling ratio R10:1” value was 4.95. As for “EGFR (lysine site: K293) (UniProt P00533)”, the figure is 3.59. The value for “RPL22 (lysine site: K52) (UniProt P35268)” was 7.72; that for “ADGRG2 (lysine site: K592) (UniProt Q8IZP9)” was 2.37; that for “SLC44A2 (lysine site: K210) (UniProt Q8IWA5)” was 2.8. On to “FLNA (lysine site: K876) (UniProt P21333)”, for which the “lysine labeling ratio R10:1” value was 4.23. With UniProt Q15149 (lysine site: K2025), the “lysine labeling ratio R10:1” value was 4.19. For the target UniProt Q14574 (lysine site: K381), the “lysine labeling ratio R10:1” value is 1.61 (active).

For the target UniProt O60245 (lysine site: K713), the “lysine labeling ratio R10:1” value is 2.99. The value for “RARS (lysine site: K60) (UniProt P54136)” was 3.02; that for “S100A4 (lysine site: K35) (UniProt P26447)” was 6.43; that for UniProt Q68BL7 (lysine site: K168) was 1.12 (active).

Regarding “VDAC1 (lysine site: K274) (UniProt P21796)”, the “lysine labeling ratio R10:1” value was 0.919 (active). As for “EGFR (lysine site: K538) (UniProt P00533)”, the figure is 5.46; as for “CTTN (lysine site: K87) (UniProt Q14247)”, 2.06; as for “LMO7 (lysine site: K1248) (UniProt Q8WWI1)”, 0.993 (active).

(Values after the supplement of paper PMC11001985.)
